Results on 50 compounds are retold here after PubChem BioAssay AID652154 (Broad Institute, 2013).

About 4,200 (1.2%) of roughly 360,000 compounds were called active. Many of the other results were omitted from the sample, so actives are more common in it than they were. Values without a mark were called inactive.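 Rule for the calls: active = mean replicate inhibition at least 60% with every replicate also reaching 60%; inconclusive = only one of the two criteria is met; inactive = mean below 60% and not all replicates reaching 60%.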

The nature of this experiment: inhibitors of PAX8-driven TPO luciferase reporter, primary screen, RMG-I cells, single concentration (AID 652154).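 Note: luciferase light reporting Pax8 driven TPO promoter activity; plate controls were median of neutral control wells for no effect and mitoxantrone controls for full effect.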 Conditions: SteadyGlo, 24 h, at 12.6 µM, hits give high values. (In general: A reporter such as luciferase makes a cellular process visible.)
The inhibition is the change of the read-out against control, counted positive when it falls. `COc1ccccc1-c1cn(CC[C@H]2CC[C@@H](NC(=O)Cc3ccccn3)[C@@H](CO)O2)nn1`: the inhibition was -1.82%.

Take `C[C@H](NC(=O)C[C@@H]1CC[C@@H](NC(=O)Cc2ccccn2)[C@@H](CO)O1)c1ccccc1`: the inhibition was 26%.

In the case of `O=C(N/N=C\c1cccc(Br)c1)c1ccccc1-n1cccc1`, the inhibition is 24.9%.

As to `O=C(NNC(=S)NC(=O)c1cn(-c2ccccc2)nc1-c1ccccc1)c1ccncc1`, the inhibition was -7.23%.

With `C[C@@H]1CCCCO[C@@H](CN(C)CC2CC2)[C@H](C)CN([C@H](C)CO)C(=O)c2cc(NS(=O)(=O)c3ccccc3)ccc2O1`, the inhibition was 3.85%.

On to `OC[C@@H]1CN(Cc2ccc(F)cc2)C[C@H](n2cnc3c(NC4CCCC4)ncnc32)O1`, for which the inhibition was 3.85%.

Regarding `O=C(CCOc1ccccc1)NCc1ccccc1`, the inhibition is -18.5%.

In the case of `CCN(CC)CCN(C(=O)c1ccc2c(c1)CCCC2)c1nc2c(OC)cccc2s1`, the inhibition was 14.3%.

For the compound `C[C@@H]1CN([C@@H](C)CO)C(=O)Cc2cc(NC(=O)Cc3ccccc3)ccc2O[C@@H]1CN(C)Cc1ccc2c(c1)OCO2`, the inhibition was 13.6%.

In the case of `COc1ccc(NC(=O)N(C)C[C@@H]2OCCCC[C@@H](C)Oc3ccc(NS(=O)(=O)c4ccc(Cl)cc4)cc3C(=O)N([C@H](C)CO)C[C@H]2C)cc1`, the inhibition is 63.7% (active).

For the compound `CCN1CCN(CCNC(=O)c2ccc(/C=C3/Sc4ccccc4N(Cc4cccc(C)c4)C3=O)cc2)CC1`, the inhibition is 84.9% (active).

Take `C[C@H]1CCCCO[C@H](CN(C)CC2CCCCC2)[C@@H](C)CN([C@@H](C)CO)C(=O)c2cc(NS(=O)(=O)c3ccc(Cl)cc3)ccc2O1`: the inhibition is 68.9% (active).

For the compound `CCC(=O)N1C[C@@H](C)[C@@H](OC)CN(C)C(=O)c2ccc(NC(=O)C3CCCCC3)cc2OC[C@@H]1C`, the inhibition is -13.2%.

Regarding `Cc1cccc(NC(=O)C2CCN(S(=O)(=O)c3cccc4cccnc34)CC2)c1`, the inhibition is 11.9%.

As for `C[C@@H]1CN([C@H](C)CO)C(=O)Cc2cc(NC(=O)Nc3ccc4c(c3)OCO4)ccc2O[C@H]1CN(C)Cc1ccc(C(F)(F)F)cc1`, the inhibition was 13.6%.

Consider `COCC#Cc1ccc2c(c1)O[C@@H](CN(C)Cc1cccnc1)[C@@H](C)CN([C@H](C)CO)S2(=O)=O`, for which the inhibition was -14.2%.

Turning to `O=C1/C(=C\c2ccc([N+](=O)[O-])cc2)CS(=O)(=O)C/C1=C/c1ccc([N+](=O)[O-])cc1`, the inhibition was 122% (active).

For the compound `CCOC(=O)Nc1ccc2c(c1)N(C(=O)CCCl)c1ccccc1[S@]2=O`, the inhibition was 120% (active).

As to `C[C@H](CO)N1C[C@H](C)[C@@H](CN(C)Cc2cncnc2)Oc2cc(-c3ccccc3)ccc2S1(=O)=O`, the inhibition is 1.94%.

Turning to `O=C(C[C@@H]1CC[C@H](NS(=O)(=O)c2cccc(F)c2)[C@H](CO)O1)N1CCCCC1`, the inhibition is 2.78%.

As for `CS(=O)(=O)N1CCc2cc(C(=O)Nc3ccccc3)ccc21`, the inhibition is -94%.

On to `COc1ccccc1-c1ccc2c(c1)[C@H]1[C@H](CCN1S(=O)(=O)c1ccccc1)[C@@H](CO)N2`, for which the inhibition is 48.7%.

As for `Cc1ccccc1-c1ccc([C@@H]2[C@H](CO)N3CCCCN(S(=O)(=O)c4ccc(F)cc4)C[C@@H]23)cc1`, the inhibition was -34.4%.

In the case of `C[C@@H]1CN([C@H](C)CO)C(=O)c2cc(C#CCN(C)C)cnc2O[C@H]1CN(C)C(=O)Cc1ccncc1`, the inhibition is -16.9%.

Regarding `C[C@@H]1CN([C@@H](C)CO)C(=O)Cc2cc(NC(=O)CCN3CCOCC3)ccc2O[C@@H]1CN(C)CC1CC1`, the inhibition was -46.4%.

Take `COc1ccc(NC(=O)N(C)C[C@H]2Oc3ccc(NC(=O)Cc4cn(C)c5ccccc45)cc3CC(=O)N([C@@H](C)CO)C[C@H]2C)cc1`: the inhibition was 16.5%.

Regarding `S=c1[nH]nc(-c2cccs2)n1/N=C/c1cn(-c2ccccc2)nc1-c1ccc(Cl)cc1`, the inhibition was 3.55%.

Take `COc1cccc(CNC(=O)c2nnn(CC(=O)Nc3cc(C)ccc3C)c2N)c1`: the inhibition is 5.68%.

Regarding `C[C@@H]1CCCCO[C@@H](CN(C)C(=O)Nc2cccc3ccccc23)[C@H](C)CN([C@@H](C)CO)C(=O)c2cc(NS(=O)(=O)c3ccccc3)ccc2O1`, the inhibition was 22.1%.

Take `CCCNC(=O)N1CC2(C1)[C@@H](c1ccccc1)[C@@H](CO)N2C(=O)CC1CC1`: the inhibition is -12.2%.

Turning to `O=C(c1ccc(F)cc1)N1CC(=O)N2[C@@H](CO)[C@@H](c3ccc(C#Cc4ccc(F)cc4)cc3)[C@@H]2C1`, the inhibition was 87.7% (active).

On to `Cc1cc(C)n2nc(CNS(=O)(=O)c3c(F)c(F)c(F)c(F)c3F)nc2n1`, for which the inhibition is 85.5% (active).

Take `O=C(NCc1ccccc1Cl)[C@H]1[C@H](CO)[C@H]2Cn3c(cccc3=O)[C@H]2N1C(=O)C1CCC1`: the inhibition is -12.8%.

With `CN1CCN(C(=O)C[C@H]2C[C@@H]3c4cc(NS(=O)(=O)c5ccc(F)cc5)ccc4O[C@@H]3[C@@H](CO)O2)CC1`, the inhibition is -4.63%.

As for `CN1CCCCN2[C@@H](CO)[C@@H](c3ccc(C4=CCCC4)cc3)[C@@H]2C1`, the inhibition was -5.77%.

In the case of `CC1Cc2ccccc2N1C(=O)CSc1nnc(C2CC2)n1C` (stereo not given), the inhibition was 78.3% (active).

Consider `CCCc1cn(CC[C@H]2CC[C@@H](NS(=O)(=O)c3ccccc3Cl)[C@@H](CO)O2)nn1`, for which the inhibition was -2.22%.

Consider `CC1CCN(c2nc3c(c(=O)[nH]c(=O)n3C)n2CCCc2ccccc2)CC1`, for which the inhibition is -19.2%.

As to `C/C=C/c1ccccc1[C@@H]1[C@@H](CO)N(S(=O)(=O)c2cccc(F)c2)[C@H]1C#N`, the inhibition was -12.9%.

Consider `CC(C)NC(=O)Nc1ccc2c(c1)C(=O)N([C@@H](C)CO)C[C@@H](C)[C@@H](CN(C)C(=O)Nc1ccc(C(F)(F)F)cc1)OCCCC[C@H](C)O2`, for which the inhibition was -21.5%.

As for `C[C@@H]1CN([C@H](C)CO)C(=O)c2cc(C3=CCCCC3)cnc2O[C@@H]1CN(C)C(=O)c1ccc2c(c1)OCO2`, the inhibition is -9.44%.

`C[C@H](CO)N1C[C@H](C)[C@@H](CN(C)C(=O)Nc2ccc3c(c2)OCO3)Oc2ccc(NC(=O)NC3CCCCC3)cc2CC1=O`: the inhibition was -23.2%.

Regarding `COCCSc1nnc(NC(=O)CCS(=O)(=O)Cc2ccccc2)s1`, the inhibition was 65.7% (active).

As to `C=CC[C@]12C[C@@]3(O[C@H](c4ccc(C(F)(F)F)cc4)N=C3C[C@H](c3ccc(OC)cc3)[C@H]1C)N(C1CCN(Cc3ccccc3)CC1)C2=O`, the inhibition is -2.39%.

As to `C[C@H](O)C#Cc1ccc2c(c1)O[C@@H](CN(C)Cc1cncnc1)[C@H](C)CN([C@H](C)CO)S2(=O)=O`, the inhibition was 8.97%.

On to `O=C(C1CCC1)N1CCCCN2[C@H](CO)[C@H](c3ccc(-c4cccc(F)c4)cc3)[C@H]2C1`, for which the inhibition is 84.3% (active).

Consider `NC1=CC(=O)C(=O)c2cccnc21`, for which the inhibition is 117% (active).

For `Cc1ccc(S(=O)(=O)N[C@H]2CC[C@H](CC(=O)NCc3ccccc3F)O[C@@H]2CO)cc1`, the inhibition was 3.28%.

For the compound `O=C(C[C@H]1CC[C@H]2[C@@H](COC[C@@H](O)CN2CCC(F)(F)F)O1)NCc1ccc2c(c1)OCO2`, the inhibition was -15.5%.

Take `O=C(Cc1ccccc1)N1C[C@@H]2[C@H](c3ccccc31)[C@@H](CO)N2C(=O)C1CCOCC1`: the inhibition was 10.4%.
